HEK cytotox: cytotoxic compounds in HEK 293 cells; HEK 293 viability, ATP luminescence (CellTiter-Glo), 48-72 h; Potency, µM (highest dose often 115 µM), for inactives: at the top dose activity change, negative = cytotoxicity, hits mostly inhibitors; hit rate 6.6% among 94,000; AID 1345083; further: nearly all actives have a fitted effect of over 60% in size
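250 HEK 293 cells/well; compound by pintool; incubated 48 or 72 hr at 37 degree Celsius; CellTiter-Glo added, 10 min RT, luminescence imaged.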
NPR1 antag: antagonists of human natriuretic peptide receptor Npr1; P16066; HEK293 hNpr1 GloSensor cGMP, ANP-stimulated luminescence; Potency, µM (doses to about 46.3 µM), without a hit: at the highest dose activity change, negative = inhibition, hits mostly inhibitors; hit rate 1.6% among 76,000; AID 1347048; calls by dose curve; further: nearly all actives have a fitted effect of over 60% in size
Target sequence (P16066 whole entry, looked up): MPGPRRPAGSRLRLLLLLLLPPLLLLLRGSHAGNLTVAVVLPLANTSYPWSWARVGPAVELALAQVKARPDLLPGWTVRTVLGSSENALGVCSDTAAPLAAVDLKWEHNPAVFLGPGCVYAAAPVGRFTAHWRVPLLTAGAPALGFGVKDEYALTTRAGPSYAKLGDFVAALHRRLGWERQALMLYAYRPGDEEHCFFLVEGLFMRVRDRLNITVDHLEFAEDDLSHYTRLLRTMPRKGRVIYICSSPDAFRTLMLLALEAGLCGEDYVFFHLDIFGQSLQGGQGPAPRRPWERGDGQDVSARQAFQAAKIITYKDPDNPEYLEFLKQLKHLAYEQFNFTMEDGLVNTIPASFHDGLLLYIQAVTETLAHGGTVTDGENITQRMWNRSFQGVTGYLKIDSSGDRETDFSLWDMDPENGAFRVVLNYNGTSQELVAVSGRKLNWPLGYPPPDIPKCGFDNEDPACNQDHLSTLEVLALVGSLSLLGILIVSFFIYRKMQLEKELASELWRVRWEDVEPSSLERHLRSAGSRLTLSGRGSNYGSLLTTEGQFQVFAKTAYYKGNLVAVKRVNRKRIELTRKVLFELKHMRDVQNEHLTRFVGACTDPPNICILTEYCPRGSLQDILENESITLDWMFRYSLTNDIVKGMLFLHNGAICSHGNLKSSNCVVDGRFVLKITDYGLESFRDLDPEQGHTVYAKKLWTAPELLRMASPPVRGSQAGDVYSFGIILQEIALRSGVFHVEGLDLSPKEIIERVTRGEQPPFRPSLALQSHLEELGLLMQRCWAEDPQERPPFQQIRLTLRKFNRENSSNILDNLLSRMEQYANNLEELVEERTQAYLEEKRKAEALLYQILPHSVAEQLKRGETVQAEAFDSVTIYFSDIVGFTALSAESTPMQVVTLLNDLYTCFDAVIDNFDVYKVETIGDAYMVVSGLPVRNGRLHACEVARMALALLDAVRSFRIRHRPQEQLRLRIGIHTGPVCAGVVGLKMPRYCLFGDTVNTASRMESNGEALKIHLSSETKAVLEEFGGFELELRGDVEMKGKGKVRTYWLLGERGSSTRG
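Compound pre-incubated 30 min at room temperature on GloSensor-loaded HEK293 cells stably carrying hNpr1 and the pGS-40F cGMP biosensor. Stimulation uses hNppA at 0.1 nM final; luminescence is taken at baseline and 20 min post-agonist.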
FLuc inh: Photinus pyralis luciferase inhibition. purified P. pyralis luciferase, luminescence, biochemical. Potency, µM (series often up to 115 µM), most hits filed as inhibitors. hit rate 2.5% among 76,000. AID 1347043; further: nearly all actives have a fitted effect of over 65% in size
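Luminescence read by CCD imager after adding enzyme (10nM final) to wells holding compound, titrated in qHTS. Substrates 10uM each D-luciferin and ATP; buffer 50mM Tris acetate pH 7.5, 10mM Mg acetate, Tween-20, BSA.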
3T3 cytotox: cytotoxic compounds in NIH 3T3 cells; NIH 3T3 viability, CellTiter-Glo ATP luminescence, 48-72 h; Potency, µM (series often up to 96.7 µM), for the others: at the highest dose activity change, negative = cytotoxicity, usual class: inhibitors; hit rate 4.3% among 94,000; AID 1345082; further: nearly all actives have a fitted effect of over 55% in size
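ATP-dependent luminescence (CellTiter-Glo) served as the viability signal for NIH 3T3 cells treated with compound for 48 or 72 hr at 37 °C.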
* = called active by the depositor; i = inactive; ? = inconclusive; nt = no result shown; [ ] = another dose, or the depositor's remark. Most compounds without a hit are left out; they make up all but 11% or so of the library. Unless noted, the call rests on the fitted dose curve; in most records, active means well fitted curve in the direction sought with a large enough effect; inconclusive means small, poorly fitted or top-dose-only effect, or another doubt; inactive means no such curve, though single readings can be large; an effect the other way counts as inactive or inconclusive. On the % scale 0 is the no-effect control and ±100 the full control effect; potency means the concentration at half of the fitted maximal effect.

SMILES | HEK cytotox | NPR1 antag | FLuc inh | 3T3 cytotox
Cc1ccc([S+](=O)([O-])N2CCN(C(=O)c3nc4cccnc4n(Cc4ccccc4)c3=O)CC2)cc1 | -13.3% | nt | nt | -11.5%
COc1ccc(CNC(=O)C2CCCN(c3nccc(Nc4ccc(C)cc4)n3)C2)cc1 (centres undefined) | 10µM* | nt | nt | ?
COc1ccc(-c2cnc3[nH]cc(CC(=O)NCCN(C)C)c3c2)cc1 | 100µM* | -11.9%[70.6 µM] | i | 50.1µM*
Cc1ccc2nc(C3CCCN(Cc4cccc(-c5cccs5)c4)C3)[nH]c(=O)c2c1 (centres undefined) | ? | ? | i | ?
O=C1Cc2c(-c3ccccc3)n[nH]c2CN1CC1CCOCC1 | 1.5%[172 µM] | -9.3%[70.6 µM] | i | 50.1µM*
O=C1COc2ccc(-c3ccccc3)nc2CN1Cc1ccc(F)cc1 | ? | -17.7%[70.6 µM] | i | ?
O=C(Cc1cccc(F)c1)N1CCOCC12CCN(Cc1ccccc1)CC2 | ? | -0.9%[70.6 µM] | i | 100µM*
COc1ccc(-c2noc(-c3cccn3CC(=O)Nc3c(C)cccc3Cl)n2)cc1F | 1.0% | -14.4% | i | i
CC(=O)Nc1cccc(-c2ccc3ncn(-c4ccc(F)cc4F)c(=O)c3n2)c1 | 89.1µM* | -1.7%[70.6 µM] | i | ?
O=C(NCCc1ccc(Cl)cc1)c1ccc2nnc(Cc3ccc(Cl)cc3)n2c1 | 28.2µM* | nt | nt | 28.2µM*
CCc1cccc(Nc2nc(-c3ccc(OC)c(OC)c3)no2)c1 | ? | -13.6% | ? | ?
O=C(COc1ccc(F)cc1)N1CC(CNC(=O)N2CCCC2)C2(CCOCC2)C1 (centres undefined) | -8.0% | nt | nt | -17.9%
Cc1ccc(NC(=O)N2CCc3c(C(=O)NCc4ccncc4)cccc32)cc1 | 31.6µM* | 12.6µM* | 0.562µM* | -26.4%
C[S+](=O)([O-])N1CC2(Cc3ccccc31)CN(C(=O)Nc1ccccc1)C2 | ? | nt | nt | -11.2%
Cc1noc2c(NC3CCOCC3)cc(-c3cccc(C(F)(F)F)c3)nc12 | ? | -3.6%[70.6 µM] | i | ?
COc1ccc(-c2ccc3ncc(Nc4cccc(O)c4)n3n2)cc1OC | 63.1µM* | -12.8%[70.6 µM] | i | ?
CCc1ccc(CNC(=O)C2CCN(c3cc(C(F)(F)F)nc(C)n3)CC2)cc1 | ? | -9.5% | i | ?
CN(C)C(C(=O)N1CCC(O)(c2ccccc2)CC1)c1cccc(F)c1 (centres undefined) | -12.7% | 6.8% | i | -18.1%
COCCn1ccc2c(C3=CCOCC3)nc(-c3cccc(N4CCOCC4)c3)cc21 | ? | 1.8%[70.6 µM] | i | 44.7µM*
Cc1ccc(-c2c(C(=O)NCc3ccccn3)nc3sccn23)cc1 | 79.4µM* | nt | nt | ?
O=C1Nc2ccccc2OCC12CCN(Cc1ccccn1)CC2 | i | 0.0%[70.6 µM] | i | -6.9%[138 µM]
COc1ccc(C2Cn3cnc(-c4nc(-c5cccs5)no4)c3CO2)cc1 (centres undefined) | ? | ? | 25.1µM* | ?
COc1cccc([S+](=O)([O-])N2CCc3nc(C(C)C)nc(-c4ccc(Cl)cc4)c3C2)c1 | ? | -4.8% | i | -10.6%
C#CCNC(=O)c1nc(-c2ccc(Cl)nc2)c2ccccn12 | 50.1µM* | nt | nt | ?
O=Cc1cccc(-c2ccc(OC(F)(F)F)cc2)c1 | -25.4%[172 µM] | nt | nt | ?
SMILES | HEK cytotox | NPR1 antag | FLuc inh | 3T3 cytotox
Cc1ccc(-c2cccc(CN3CCCC(NC(=O)C4CC4)C3)c2)cc1Cl (centres undefined) | 35.5µM* | nt | nt | ?
CN(C)C(=O)c1ccc(OC2CCN(C(=O)c3cccs3)CC2)nc1 | ? | -4.3% | i | -33.4%
CN1CCN(Cc2ccc(CC3CCN(C(=O)c4ccc5cc[nH]c5c4)CC3)cc2)CC1 | ? | nt | nt | 31.6µM*
CCOc1ccc(C(=O)Nc2cccc(-c3nnc4n3CCCC4)c2)cc1 | ? | -25.1% | 25.1µM* | ?
CN(Cc1ccccc1)C(=O)c1coc(CN2CCN(c3ccccc3F)CC2)n1 | ? | -6.0% | i | -22.1%
O=C(c1cccc(Cl)c1)N1CCC(N(C(=O)C2CC2)C2CCOCC2)CC1 | 6.1% | -7.5% | i | -6.5%
O=C(NC1CCCCCC1)c1ccc2nccn2c1 | ? | -16.5%[70.6 µM] | 39.8µM* | -28.9%[138 µM]
Cc1nn(-c2ccccc2)c2c1C(C1CC1)N(C1CN(C(=O)c3ccncc3)C1)C2=O (centres undefined) | 3.6% | nt | nt | -1.2%
C[C@H](C(=O)NCCN1CCOCC1)C1CC[C@@]2(C)Cc3sc(CS(=O)(=O)C(C)(C)C)nc3[C@@H](C)[C@@H]2[C@H]1O (some centres undefined) | -8.1% | -1.0% | i | -6.5%
Cc1ccccc1CNC[C@H]1Cn2cc(-c3ccccc3)nc2CO1 | 100µM* | 4.4%[70.6 µM] | i | ?
Cc1ccc(-c2cccc(CN3CCCC(NC(=O)Cc4cccc(Cl)c4)C3)c2)cc1Cl (centres undefined) | i | nt | nt | -13.9%
O=C(NCCn1ccn2nc(-c3ccc(F)cc3)cc2c1=O)c1cc(Cl)ccc1F | ? | -6.0% | i | -18.3%
CC(C)CN(CC(C)C)C[C@H]1O[C@H](Cc2cc(COc3ccccc3)on2)CC[C@@H]1O | 100µM* | 5.1%[70.6 µM] | i | 100µM*
Cc1ccc(-n2nc(C)c([C@@H]3C=C[C@@H](NC(=O)NC4CCCCC4)C3)c2C)cc1Cl | ? | -19.7%[70.6 µM] | 8.91µM* | ?
COc1ccccc1-c1ccc2c(n1)CN(Cc1csc(C)n1)C(=O)CO2 | -11.0%[172 µM] | -2.0%[70.6 µM] | i | 44.7µM*
O=C1C(N2CCN(S(=O)(=O)Cc3ccccc3F)CC2)CCN1Cc1ccccn1 (centres undefined) | -12.1% | -7.4% | i | -15.6%
O=C(NC1CC1)c1ccccc1OC1CN(Cc2ccncc2)C1 | ? | 0.1% | i | 1.7%
CC1Oc2ccc(NC(=O)c3ccccc3Cl)cc2CN(Cc2ccc(F)cc2)C1=O (centres undefined) | 39.8µM* | -16.2% | i | ?
CCCn1ncc(N2CCC(C(=O)N(CCCOC)Cc3ccc4c(c3)CCCN4CC)CC2)cc1=O | 22.4µM* | nt | nt | 35.5µM*
O=C(NCc1ccccn1)C1CCN(c2nccc(-c3cccnc3)n2)CC1 | i | -1.3% | i | ?
O=C(NCc1ccc(F)cc1F)c1noc(-c2ccc(F)cc2)n1 | -10.1% | -7.5% | i | -13.6%
O=C1NC2(CCN(Cc3ccccc3C(F)(F)F)CC2)COc2ccccc21 | -2.6% | 0.0% | i | i
COc1ccc2[nH]c3c(c2c1)CCNC31CCN(C(=O)C2CC=CC2)CC1 | 44.7µM* | 4.1% | i | -19.6%
COc1ccc(CCC(=O)N2CC(N(CC(C)C)C3CCN(C)CC3)C2)cc1 | -29.1% | nt | nt | -25.2%
